Screening results: PubChem BioAssay, National Center for Advancing Translational Sciences (NCATS)
Most compounds without a hit are left out; they make up all but 3.7% or so of the library.
ATXN2 expr inh – reduces ATXN2 reporter expression in HEK-293 cells | AID 1745845 | Potency, µM (doses to about 57 µM), inactives show at the top dose activity change, negative = inhibition, most hits filed as inhibitors | HEK-293 ATXN2-luciferase reporter, luminescence, 24 h | actives 0.72% (n = 360,000); note: % is set by controls: 0 for no effect and ±100 for the full control effect; nearly all actives have a fitted effect of over 55% in size
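ATXN2-luciferase reporter cells (luciferase flanked by upstream and downstream ATXN2 gene portions) were treated 24 h at 37 °C with compounds at up to 57 uM. SteadyGlo luminescence gave expression; GF-AFC fluorescence gave viability.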
HepG2 tox – kills HepG2 cells in TGF-b inhibitor counter-screen. actives 0.76% (n = 410,000). Potency, µM (doses to about 46.1 µM), inactives show top-dose activity change, negative = cytotoxicity, hits mostly cytotoxic. HepG2 CAGA-GFP viability, ATP luminescence, 18 h. AID 588856
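HepG2 CAGA-GFP cells (1000/well, DMEM with 1% FBS) received compound, then TGF-beta at 500 pg/mL final, and were incubated 18 hours at 37 degrees C. Viability was read by CellTiter-Glo luminescence. Media-only wells were set as complete cell-killing and DMSO as no toxicity.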
TGFb inhibitor – TGF-b pathway inhibition | AID 588855 | actives 1.2% (n = 410,000) | Potency, µM (titrated, usually from 46.1 µM), without a hit: top-dose activity, negative = inhibition, hits mostly inhibitors | HepG2 CAGA-GFP TGF-b/SMAD3 reporter, GFP fluorescence, 18 h; TGF-beta stimulated, 500 pg/mL final; note: % is set by controls: 0 for no effect and ±100 for the full control effect; nearly all actives have a fitted effect of over 65% in size
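Inhibition was scored as loss of TGF-beta-induced (500 pg/mL final, 18 hours, 37 degrees C) GFP in HEPG2 cells carrying a CAGA-GFP reporter, in DMEM with 1% FBS. Well GFP was summed per cell; Activity was normalised to unstimulated and stimulated DMSO wells, then concentration-response fitting.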
ATXN viability – reduces viability in counter-screen for ATXN expression inhibitors; S2 cells (HEK-293 line with an ATXN2-luciferase reporter) viability, CellTiter-Fluor protease fluorescence, 24 h; Potency, µM (titrated, usually from 56.7 µM), usual class: cytotoxic; actives 0.49% (n = 400,000); AID 651635; note: nearly all actives have a fitted effect of over 40% in size
GLP-1R agonist – activates the human GLP-1 receptor; actives 0.007% (n = 380,000); HEK293 GLP-1R CRE-luciferase, luminescence, 4-6 h; cells express a hypersensitive GLP-1R form; AID 624172; P43220; Potency, µM (series often up to 45.6 µM), for the others: top-dose activation, hits mostly activators; note: % of control where 0% means no effect
Target sequence (P43220 whole entry, looked up): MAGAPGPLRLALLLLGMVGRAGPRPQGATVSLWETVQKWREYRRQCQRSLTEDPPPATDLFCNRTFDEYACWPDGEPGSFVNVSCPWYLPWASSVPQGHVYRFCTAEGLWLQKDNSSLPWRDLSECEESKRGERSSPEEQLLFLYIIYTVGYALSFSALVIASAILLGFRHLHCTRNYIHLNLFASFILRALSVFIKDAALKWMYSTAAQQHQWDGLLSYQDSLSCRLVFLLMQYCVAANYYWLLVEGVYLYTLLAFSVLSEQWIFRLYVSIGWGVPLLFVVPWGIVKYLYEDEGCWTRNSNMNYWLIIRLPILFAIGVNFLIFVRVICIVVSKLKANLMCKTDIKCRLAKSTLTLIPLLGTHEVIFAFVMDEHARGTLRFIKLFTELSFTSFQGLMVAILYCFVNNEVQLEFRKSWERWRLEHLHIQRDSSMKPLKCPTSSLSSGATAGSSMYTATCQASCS
GLP-1R inv ag – inverse agonists of human GLP-1 receptor | P43220 | HEK293 GLP-1R CRE-luciferase, luminescence, 24 h; GLP-1R form is constitutively active | Potency, µM (series often up to 38.3 µM), without a hit: at the highest dose activity change, negative = inhibition, hits mostly inhibitors | actives 1.6% (n = 410,000) | AID 624417; note: % is set by controls: 0 for no effect and ±100 for the full control effect; nearly all actives have a fitted effect of over 55% in size
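Stable HEK293 clone (constitutively active GLP-1R + cAMP-response luciferase); 200 cells/uL plated, 12 h pre-culture, compound 24 hr, 37 deg C/5% CO2; detection reagent 12 min RT; luminescence.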
An asterisk follows results filed as active; i = inactive; ? = inconclusive; nt = not tested or not shown; ! = not confirmed by another sample; [ ] = remark or other dose. Calls come from the whole dose curve; as a rule, active = well fitted curve in the direction sought with a large enough effect; inconclusive = small, poorly fitted or top-dose-only effect, or another doubt; inactive = no such curve, though single readings can be large; an effect the other way counts as inactive or inconclusive. Potency is the fitted concentration of half-maximal effect.

SMILES	ATXN2 expr inh	HepG2 tox	TGFb inhibitor	ATXN viability	GLP-1R agonist	GLP-1R inv ag
Cc1oc2c(c(C)cc3oc(=O)c(CC(=O)NCCc4ccccc4F)c(C)c32)c1C	nt	-17%	-19%	nt	nt	6%
Cc1ccc(SCCCCN2CCNCC2)cc1	2%	-2%	-1%	i	-3%	2.8µM*
S=C(NCc1ccccc1)NC1CCSc2ccccc21 (stereo not drawn)	-16%	-28%	13µM*	i	-6%	?
COc1ccccc1CNc1nc(NCc2cccc(OC)c2OC)c2sccc2n1	32µM*	-72%	?	?	0%	?
O=C(N/N=C/c1ccc(O)cc1)c1[nH]c2ccc(Br)cc2c1-c1ccccc1	-22%	-44%	11µM*	i	22%	?
CN(C)/C=N/c1nc2c(ncn2C2CC(O)C(CO)O2)c(=O)[nH]1 (stereo not drawn)	nt	5%	-2%	nt	nt	nt
CCCN(C)CCCOc1cc2nc(N3CCCN(C)CC3)nc(NC3CCN(C)CC3)c2cc1OC	nt	-1%	14µM*	nt	nt	nt
CCC[C@H](Nc1nc(-c2ccc(NC(=O)NCC)c(OC)c2)ncc1C)c1cccnc1	-19%	nt	nt	nt	nt	nt
C/C(=N\NC(=S)NC(C)C)c1ccc2c(c1)OCCO2	-2%	-65%	?	i	7%	10µM*
CCN(CC)c1cc(C)c2cc(NC(=O)c3ccc(OC)c(OC)c3)ccc2n1	-6%	-83%	?	?	-6%	?
CCCCCCCc1nc2sc3c(c2c(=O)n1N)CC(C)(C)OC3	3%	23%	-1%	i	6%	12%
CCOC(=O)c1cccc(NC(=O)CCc2c(C)nn(-c3ccc(N4CCCCC4)nn3)c2C)c1	nt	-26%	?	nt	nt	?
C=C[C@]1(C)C[C@@H](OC(=O)CO)[C@]2(C)[C@H](C)CC[C@]3(CCC(=O)[C@H]32)[C@@H](C)[C@@H]1O	nt	nt	nt	i	nt	nt
COC(=O)c1cc2oc3ccccc3c2n1Cc1ccc(C)cc1	nt	0%	nt	nt	nt	13%
Cc1cc(=O)n(Cc2ccccc2Cl)c2c1c(C)nn2-c1ccccc1	-6%	-11%	1%	i	nt	11%
O=C(COc1ccccc1C(=O)Nc1ccccc1F)Nc1ccc(Br)cc1	nt	-1%	-30%	nt	nt	nt
COc1ccccc1C(=O)NCCSCc1c(F)cccc1Cl	nt	-7%	-1%	i	14%	?
CC(C)C1=NN(C(=O)c2ccccc2)C(O)(C(C)(C)C)C1 (stereo not drawn)	-4%	1%	?	i	-14%	13µM*
CC1CC(C)CN(CCCNC(=O)c2ccc3c(c2)N(Cc2ccccc2)C(=O)c2ccccc2S3=O)C1 (stereo not drawn)	nt	-94%	?	28µM*	-7%	?
Cc1cc(Cn2cnc3c(cnn3C(C)(C)C)c2=O)ccc1F	nt	-6%	-15%	nt	nt	nt
CCCCCCCCn1c(=O)c(C(=O)OC)c(N)c2ccccc21	-33%	-66%	16µM*	?	7%	?
Cc1ccnc(NC(=O)c2ccc(OCC3CCCO3)cc2)c1 (stereo not drawn)	5.6µM*	-53%	2%	i	-5%	5.6µM*
COc1ccccc1C(C)NCC(=O)c1c(C)[nH]c2ccccc12 (stereo not drawn)	nt	-25%	-9%	nt	nt	nt
CC(C)(C)c1ccc(OCCCC(=O)NNC(=O)c2ccccc2O)cc1	?	-14%	-14%	i	3%	13µM*
COc1ccc(-c2nn(-c3ccc(F)cc3F)c3c2cnc2ccc(F)cc23)cc1	8%	8%	0%	i	nt	13%
SMILES	ATXN2 expr inh	HepG2 tox	TGFb inhibitor	ATXN viability	GLP-1R agonist	GLP-1R inv ag
COc1ccccc1CCNC(=O)c1cc(C2CC2)nc2c1cnn2C(C)C	0%	-10%	-8%	i	29%	10µM*
O=C(C[n+]1ccccc1Br)c1ccc(Cl)cc1	nt	8%	28%	nt	nt	nt
CN(C)c1ccc(-c2nn3c(-c4cc(-c5ccccc5)n[nH]4)nnc3s2)cc1	nt	2%	?	nt	nt	nt
Cc1ccc(-c2nc(CS(=O)CC(=O)N3CCN(c4ccc(F)cc4)CC3)c(C)o2)cc1 (stereo not drawn)	nt	-36%	?	?	0%	?
CCc1ccc(N2C=C(C(=O)OC)C(c3cccc4ccccc34)C(C#N)=C2N)cc1 (stereo not drawn)	nt	nt	nt	nt	nt	1µM*
Cc1cc(SCC(=O)NC2(C#N)CCCCC2)nc2c(C)cccc12	10%	11%	22%	i	2%	10µM*
CCOC(=O)c1c(C)n(-c2ccccc2)c2ccc(O)c(CN(C)C)c12	-17%[11.3 µM]	-56%	?	i	8%	8.9µM*
CCn1cc(C(=O)NCc2ccccc2)c(=O)c2cc(F)c(N3CCN(C(=O)c4ccco4)CC3)cc21	?	-49%	20µM*	i	-1%	-18%
CC(C)(C)C1CCC2(CC1)C(C#N)=C(SCC(=O)NC1CCCCC1)NC(=O)C2C#N (stereo not drawn)	-13%	-31%	?	i	-2%	8.9µM*
CC1CN(CCC(=O)NCc2ccc3ncccc3c2)Cc2cc(Cl)ccc2O1 (stereo not drawn)	nt	nt	nt	i	nt	nt
Clc1ccc(/C=C/c2ccc3ccccc3n2)cc1Cl	nt	-21%	?	nt	nt	nt
Cc1cccc2sc(NNC(=O)c3ccc(S(=O)(=O)N4CCCC(C)C4)cc3)nc12 (stereo not drawn)	?	-61%	13µM*	i	-4%	?
CCS(=O)(=O)Nc1ccc2[nH]c(O)c(C(=Nc3ccc(CN4CCCCC4)cc3)c3ccccc3)c2c1	7.7µM*	nt	nt	nt	nt	nt
O=C(NCc1cc(C(F)(F)F)cc(C(F)(F)F)c1)C1CC(c2ccccc2[N+](=O)[O-])=NO1 (stereo not drawn)	-12%	-10%	-24%	i	1%	10µM*
